In the library only some 3.7% were active in any assay of this set; here they are far more common.
BoNT-F LC inh: blocks Botulinum neurotoxin F light chain protease; Multiplex microsphere protease cleavage assay, flow cytometry; inhibition, % at 10 µM; 360,000 compounds, 0.22% hits; AID 588497; in the data active means inhibition above about 35%, passing the limit was not always enough; inconclusive means no clear call, values can overlap the other calls; further: plate controls were buffer without enzyme for full effect and enzyme alone for no effect
BoNT-A LC inh2: blocks Botulinum neurotoxin A light chain protease | multiplex microsphere protease substrate cleavage, flow cytometry | inhibition, % at 10 µM | 360,000 compounds, 0.17% hits | AID 588499; further: plate controls were buffer without enzyme for full effect and enzyme alone for no effect
Anthrax LF inh2: anthrax lethal factor protease inhibition; 360,000 compounds, 0.12% hits; inhibition, % at 10 µM; multiplex microsphere protease cleavage assay, LF; further: plate controls were buffer without enzyme for full effect and enzyme alone for no effect
MazEF act: increases E. coli MazEF RNase cleavage of RNA; P0AE70; FAM/BHQ RNA-DNA oligo cleavage fluorescence, 5 h; activation, % at 20 µM; 350,000 compounds, 0.32% hits; AID 504720; in the data active means activation above about 50%
Target sequence (P0AE70 whole entry, looked up): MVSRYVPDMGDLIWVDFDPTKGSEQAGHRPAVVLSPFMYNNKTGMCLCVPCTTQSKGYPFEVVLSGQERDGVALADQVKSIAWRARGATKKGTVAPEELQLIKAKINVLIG
Bead autofluor: flagged as autofluorescent in microsphere protease counterscreen. compound autofluorescence counterscreen, microsphere flow cytometry; hits give high values. fluorescence intensity (concentration not given with the values). 360,000 compounds, 3.1% hits. AID 624483; in the data active means fluorescence intensity above about 16000; inconclusive means no clear call, values can overlap the other calls
Active calls of the source: *; ? = inconclusive; / = no result given. Unless noted, no stated cut-off is given here; in the data, active means inhibition above about 30%; inconclusive means no clear call, values can overlap the other calls; inactive means below that.

SMILES | BoNT-F LC inh | BoNT-A LC inh2 | Anthrax LF inh2 | MazEF act | Bead autofluor
Nc1nnc(CC2=CCCCC2)s1 | -3 | -2 | -9 | 8 | 22203*
CSc1ccc(S(=O)(=O)NCC(=O)OCCOc2ccccc2)cc1[N+](=O)[O-] | 4 | 0 | -4 | 78* | 5708
Cc1cccc(CN2CCc3c([nH]c4ccccc34)C2)c1 | -2 | 2 | -6 | 6 | 4883
O=C(CNC(=O)c1ccc(Br)o1)NCC1CCCCC1 | -2 | 4 | -1 | 7 | 6200
Cc1ccc(C(C(=O)NC2CCCC2)N2CCCCC2)cc1 (stereo unspecified) | 3 | -1 | -1 | 9 | 5637
CCn1c(SCC(=O)N(C)c2c(N)n(Cc3ccccc3)c(=O)[nH]c2=O)nnc1-c1cccs1 | 2 | 0 | -1 | 6 | 3672
O=C(OCc1ccccc1)N1CCC2CC1c1ccc(/C=C/CCCCl)cc12 (stereo unspecified) | -6 | 1 | -2 | / | 4335
COc1cccc(-c2[nH]nc3c2C(c2ccsc2)C(C#N)=C(N)O3)c1 (stereo unspecified) | 0 | 2 | 1 | 8 | 22773*
Cc1ccc(S(=O)(=O)N(Cc2ccccc2)c2ccccc2C(=O)Nc2ccccc2C(=O)NCc2ccco2)cc1 | -1 | -1 | -2 | -25 | 2114
CCOc1cc(-c2nc(-c3ccc(C)nc3OC)no2)cc(OCC)c1OCC | -3 | 0 | -7 | -3 | 5845
CC1(C)NC(C)(C)C(O)(C(N)=O)C1=O (stereo unspecified) | -1 | -2 | -2 | 1 | 23198*
O=[N+]([O-])c1ccc(Cl)c(C[n+]2cccc3ccccc32)c1 | 49* | -7 | -12 | 36 | 7598
CCOC(=O)c1c(C)c(C(=O)NC2CCCCCC2)c(C)n1C | 5 | ? | 3 | 3 | 21622*
CCOC(=O)C1CCCN(S(=O)(=O)c2ccc(Cl)nc2)C1 (stereo unspecified) | / | / | / | -2 | /
O=C1c2ccccc2C(=O)c2c(NCc3cccnc3)cccc21 | 0 | 6 | -9 | -25 | 8961
Cc1ccccc1S(=O)(=O)Cc1ccc(C(=O)NC(C)c2ccc3c(c2)OCCO3)o1 (stereo unspecified) | -6 | 0 | 0 | 2 | 5946
Cc1c2c(cc3c1[nH]c1ccccc13)C=NCC2 | 22 | -10 | 0 | -12 | 21778*
Cc1ccc(SCC(=O)NC2CCCCCC2)cc1 | 0 | -4 | -3 | 4 | 4701
CCc1nnc(NC(=O)c2oc3ccccc3c2COC(C)C)s1 | -1 | 0 | -1 | 1 | 3497
COc1ccc(-c2nnc(NC(=O)c3cc(C)on3)s2)cc1 | -3 | ? | -2 | -5 | 17016*
O=C(c1cc(-c2cccs2)on1)N1CCN(c2ccccc2)CC1 | -2 | -1 | 2 | 4 | 8264
COc1cc(NC(=O)C2CC(=O)NC3=C2C(=O)CCC3)cc(OC)c1 (stereo unspecified) | -3 | -2 | -5 | 4 | 20659*
Cc1ccccc1-c1cc(C(=O)Nc2sc(C(=O)OC(C)C)c(C)c2C#N)c2ccccc2n1 | 1 | 2 | -4 | -11 | 16235*
Cc1cnc(C(=O)OCC(=O)c2c[nH]c3ccccc23)cn1 | ? | 5 | 12 | 9 | 9016
CCC(=NCCCN(CC)CC)c1c(O)n(-c2ccccc2)c(=O)[nH]c1=O | -3 | -2 | 1 | 3 | 24318*
SMILES | BoNT-F LC inh | BoNT-A LC inh2 | Anthrax LF inh2 | MazEF act | Bead autofluor
Cn1cccc1Cc1nnc(SCC(=O)NCC2CCCO2)n1CCc1ccccc1 (stereo unspecified) | 2 | ? | -8 | 2 | 22577*
CCOC(=O)Nc1cccc(OCC(=O)Nc2ccccc2OCC)c1 | -2 | -1 | -3 | 2 | 22734*
Cc1ccccc1C(=O)NCCCNC(=O)c1ccccn1 | 2 | 1 | 9 | 22 | 3415
Cc1cc(C(=O)CSc2n[nH]c(N)n2)c(C)n1-c1ccccc1 | 3 | 1 | -1 | 4 | 16214*
N#Cc1nc(-c2ccc(Cl)cc2)oc1NCc1ccco1 | 3 | 0 | -7 | -1 | 3900
C=CCn1c(CCNC(=O)c2cccs2)nnc1SCC(=O)c1ccc(Cl)cc1 | 1 | 0 | 0 | 4 | 23328*
O=c1[nH]c(O)c(/C=C2\C=NN=C2c2ccccc2)c(=O)[nH]1 | -6 | -4 | -2 | -4 | 21773*
Cc1ccc2nc(N/N=C/c3ccccc3C#N)nc(-c3ccccc3)c2c1 | -5 | -2 | -3 | 17 | 17384*
COc1ccc(NC(=S)Nc2cc(-c3ccccc3)[nH]n2)cc1Cl | -17 | -2 | -4 | 3 | 11985
CCOc1cccc(N2C(=O)CC(N3CCN(c4ccc(S(=O)(=O)CC)cc4)CC3)C2=O)c1 (stereo unspecified) | 3 | 2 | -6 | 0 | 22715*
O=C(COC(=O)Cn1nnc(-c2ccccc2)n1)Nc1cc(F)ccc1F | -4 | 0 | 2 | 0 | 3112
CCN(CC)CCn1c(NCc2nc3ccccc3n2Cc2ccccc2)nc2ccccc21 | -19 | 0 | -5 | -1 | 12497
COc1cc(C(=O)Nc2cc(C)ccc2C)ccc1OCc1c(C)noc1C | 0 | 0 | 2 | 5 | 3052
COc1ccc(C(=O)Nn2c(SCC(=O)NCc3ccco3)nc3ccccc3c2=O)cc1 | 9 | 0 | 0 | 3 | 3156
O=C(COC(=O)c1cc(-c2cccc3ccccc23)nc2ccccc12)NC1CCS(=O)(=O)C1 (stereo unspecified) | -6 | 5 | 2 | 292* | 2589
CCCCCc1nnc(NC(=O)OCCC)s1 | 3 | 0 | -1 | 14 | 4094
CC1(C(=O)Nc2nnc(C(C)(C)C)s2)Cc2ccccc2C(=O)O1 (stereo unspecified) | -12 | -1 | -1 | 6 | 11347
O=C(NCc1cccnc1)C1CCN(S(=O)(=O)c2cccnc2)CC1 | 6 | 0 | 4 | 2 | 5997
CC(C)Nc1nc(Nc2ccc(F)cc2)c2sccc2n1 | -6 | 0 | -1 | / | 3828
CCN(CC)CCn1c(NCc2ccco2)nc2ccccc21 | -8 | -4 | -1 | -8 | 21505*
COc1ccc(NC(=O)Nc2ccc3c(c2)C(=O)N([C@H](C)CO)C[C@H](C)[C@@H](CN(C)S(=O)(=O)c2cccs2)O3)cc1 | -2 | -1 | 0 | 0 | 4244
CC(=O)Nc1ccc(SCC(=O)N(CCC#N)c2ccc(C)cc2)cc1 | -6 | -2 | -2 | 4 | 16531*
CC(NS(=O)(=O)c1cccc(Cl)c1)C(=O)Nc1ccc(-c2nc3ccccc3s2)cc1 (stereo unspecified) | 14 | 2 | 1 | -2 | 4173
Cc1oc(C(=O)Nc2ccc(C(=O)O)cc2)cc1COc1ccccc1 | -3 | -1 | -3 | -3 | 16440*
CCOC(=O)N1CCN(c2nc3ccccc3nc2C(C#N)C(=O)NCCc2ccccc2)CC1 (stereo unspecified) | -3 | 2 | 2 | -50 | 3529
O=C(Cc1cccs1)Nc1cccc(-c2nc3cc4ccccc4cc3[nH]2)c1 | -7 | 1 | -3 | 56* | 2043
Cc1cc(C)c(C)c(OCC(=O)N2CCCCCC2)c1 | 9 | -1 | 4 | 0 | 9065
CC1(C)NC(=O)N(CCCOc2ccc(Br)cc2Cl)C1=O | -2 | -1 | -3 | 2 | 23298*

High-throughput results as filed in PubChem BioAssay.
